Among the data in PubChem BioAssay (NCATS) are Potency and outcome values, retold here.

Molecules are shown by their SMILES. Inconclusive results are not listed. The source made the active and inactive calls. Unless noted, the call rests on the fitted dose curve; in most records, active means well fitted curve in the direction sought with a large enough effect; inconclusive means small, poorly fitted or top-dose-only effect, or another doubt; inactive means no such curve, though single readings can be large; an effect the other way counts as inactive or inconclusive.

The nature of experiment [1]: qHTS for differential inhibitors of proliferation of Plasmodium falciparum line HB3 (AID 1886).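 Further: parasites grown with compound for 72 h before SYBR Green readout.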 Further: potency means the concentration at half of the fitted maximal effect. Particulars: Potency: Plasmodium falciparum HB3 proliferation inhibition.
Experiment [2] addresses Ferritin light chain (Equus caballus) (UniProt P02791). Kind of experiment: qHTS Validation Assay for Identification of Novel General Anesthetics (AID 2323). Further: series mostly up to about 77 µM. A digest of the protocol: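 Competitive displacement of profluorescent 1-aminoanthracene (1-AMA, 50% saturated solution in PBS) from 10 uM horse-spleen apoferritin. Compounds incubated 10 min at room temperature; fluorescence read at 380 nm excitation/535 nm emission, normalized to free 1-AMA and complex, fitted with four-parameter Hill equation.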

For experiment [3], the target named is ATP-dependent DNA helicase Q1 (Homo sapiens) (UniProt P46063). The experiment in a line: qHTS Validation Assay for Inhibitors of RecQ-Like Dna Helicase 1 (RECQ1) (AID 2353). In outline:
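50 nM RECQ1T1 preincubated 15 min with compound in Tris pH 8.0 buffer with MgCl2, DTT, Tween-20 and 2.5 ug/ml poly(dI-dC); started with 200 nM TAMRA/BHQ-2 forked duplex and 2 mM ATP. Unwinding read as fluorescence (525/598 nm), two reads 2 h apart.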

Experiment [4] deals with RecQ-like DNA helicase BLM (Homo sapiens) (UniProt P54132). Kind of experiment: qHTS Validation Assay for Inhibitors of Bloom's syndrome helicase (BLM) (AID 2364). A digest of the protocol:
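50 nM BLM preincubated 15 min at room temperature with compound in pH 8.0 Tris buffer containing 2.5 ug/ml poly(dI-dC); started with 200 nM TAMRA/BHQ-2 forked duplex and 2 mM ATP (final). Unwinding read as TAMRA fluorescence increase, two reads 2 h apart.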

A short description of experiment [5]: Cytometric Cell-Based qHTS for Inhibitors of the mTORC1 Signaling Pathway in MEF (Tsc2-/-, p53-/-) Cells (AID 2660). Further: potency means the concentration at half of the fitted maximal effect. A digest of the protocol:
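Percent of cells positive for normalized phospho-S6 staining is reported, with the cutoff set from rapamycin (7.5 nM) versus DMSO wells. Tsc2-/-, p53-/- MEFs received compound for 24 hrs.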

Experiment [6] is described as follows: High Content Imaging Cell-Based qHTS for Inhibitors of the mTORC1 Signaling Pathway in MEF (Tsc2-/-, p53-/-) Cells (AID 2666). Further: potency means the concentration at half of the fitted maximal effect. In outline: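 Phospho-rpS6 (Ser235/236) immunofluorescence, normalized and scored as % positive cells using rapamycin and DMSO controls, was read in empty-vector Tsc2-/-, p53-/- MEFs after 24 h compound exposure at 37 C; propidium iodide counted cells.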

Experiment [7] in a line: High Content Imaging Cell-Based qHTS for Inhibitors of the mTORC1 Signaling Pathway in MEF Cells (AID 2667).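 Further: Tsc2-/- p53-/- MEFs stably re-expressing wild-type Tsc2 exposed 24 h; series mostly up to about 38 µM.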 A digest of the protocol:
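WT MEFs (Tsc2-/-, p53-/- re-expressing Tsc2), in DMEM + 10% FBS, were treated with compound for 24 h at 37 C. Cells were then fixed and stained for phospho-rpS6 Ser235/236 with propidium iodide as cell count. Values are % positive cells, with thresholds set against rapamycin-treated cells.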

Experiment [8] can be described thus: Cytometry Cell-Based qHTS for Inhibitors of the mTORC1 Signaling Pathway in MEF cells (AID 2668).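 Further: Tsc2-/- p53-/- mouse embryonic fibroblasts stably re-expressing wild-type Tsc2; percent cells positive for phospho-rpS6 Ser235/236 relative to propidium iodide stain; series mostly up to about 38 µM.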 In outline:
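WT MEFs (Tsc2-/-, p53-/- stably re-expressing WT Tsc2) in DMEM + 10% FBS received compounds 24 hrs after plating, for 24 hrs at 37 degree Celsius. Fixed cells stained with Alexa-488 anti-phospho-rpS6 Ser235/236 and propidium iodide; laser-scanning cytometry read-out.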

The nature of experiment [9]: Validation screen for inhibitors of Lassa infection (AID 463096; calls by dose curve; further: potency means the concentration at half of the fitted maximal effect).
Experiment [10] in a line: Validation screen for small molecules that induce DNA re-replication in MCF 10A normal breast cells (AID 463097). Further: nearly all actives have a fitted effect of over 60% in size. Further: potency means the concentration at half of the fitted maximal effect. A digest of the protocol: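 Readout: Hoechst nuclear fluorescence intensity, 405 ex / 500-530 em, by scanning plate imager; re-replication scored as increase in nuclei with elevated DNA content. Cells exposed to compound 48 hr, 37 C, 5% CO2 beforehand.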
The target of experiment [11] is Ubiquitin carboxyl-terminal hydrolase 2 (Homo sapiens) (UniProt O75604). The experiment in a line: qHTS Validation Assay for Inhibitors of Ubiquitin-specific Protease USP2a Using CHOP2 as the Reporter (AID 463106). A digest of the protocol: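 USP2 core (10 nM final) was preincubated with compound 30 min at RT in pH 8.0 Tris/CaCl2/beta-ME/CHAPS buffer. Ub-CHOP2 and reporter substrate (25 nM final each) were then added, with fluorescence (Ex 485/Em 531) read after 60 min. Data were normalized to NEM full inhibition and fitted to concentration-response curves.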

Experiment [12] addresses DNA polymerase III PolC-type (Bacillus subtilis (strain 168)) (UniProt P13267). The experiment in a line: qHTS Validation Assay for the Inhibitors of DNA Replication in Gram-Positive Bacteria (AID 485295). Further: potency means the concentration at half of the fitted maximal effect. In outline: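 Reconstituted B. subtilis holoenzyme (Pol III, beta clamp, SSB, primase) was preincubated with compound at room temperature, then given single-stranded circular M13Gori plus dNTPs and NTPs. EDTA-containing PicoGreen stopped the reaction, and dsDNA product was read by fluorescence.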

Experiment [13] in a line: qHTS Validation Assay to Find Inhibitors of Chronic Active B-Cell Receptor Signaling (AID 485345; active means well fitted curve in the direction sought with a large enough effect in the main read-out, with a control signal flat, not every such curve was filed as active). A digest of the protocol: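 TMD8 ABC-DLBCL cells stably carrying doxycycline-inducible IkappaBalpha–green luciferase fusion plus unfused red luciferase; compounds 46 uM to 3 nM, 4 h at 37C with doxycycline. Corrected green/red luminescence ratio normalized to 10 uM MG-132 and basal cell wells; curves fitted.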

Experiment [14] is described as follows: qHTS Assay for Modulators of Human Peripheral Myelin Protein 22 (PMP22) Expression/Activity (AID 1967; active means well fitted curve in the direction sought with a large enough effect in the signal ratio; the % refers to the signal ratio). A digest of the protocol:
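MSC80 mouse Schwann cells stably carrying Pmp22 promoter–green click beetle luciferase plus EF-alpha–red luciferase control were dosed for 24h at 37 °C. Dual-colour luminescence was filter-overlap corrected; %Activity came from green/red ratio versus untreated cells.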

The target of experiment [15] is Tumor susceptibility gene 101 protein (Homo sapiens) (UniProt Q99816). Kind of experiment: qHTS Validation Assay for Iinhibitors of HIV-1 Budding by Blocking the Interaction of PTAP/TSG101 (AID 485342; calls by dose curve). A digest of the protocol:
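Tsg101 binding domain (10 uM final) in pH 7.5 HEPES/NaCl/Tween 20/EDTA/TCEP buffer was mixed with pin-transferred compounds, then FITC-labeled PTAP peptide (50 nM final) was added; after 20 min at r.t., fluorescence polarization was read.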

Experiment [16] deals with ATP-dependent 6-phosphofructokinase (Trypanosoma brucei brucei) (UniProt O15648). Kind of experiment: qHTS Validation Assay to Find Inhibitors of T. brucei phosphofructokinase (AID 485368). Further: potency means the concentration at half of the fitted maximal effect. In outline:
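Activity was normalized between 1x (1.25 nM) PFK wells as no inhibition and enzyme-free wells as full inhibition, from luminescence after ADP-Glo detection of ADP made from 0.5 mM F6P and 0.1 mM ATP over 45 min.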

Experiment [17] has as its target Beta-2 adrenergic receptor (Homo sapiens) (UniProt P07550). The experiment in a line: qHTS validation assay of beta-arrestin-biased ligands of beta2-adrenergic receptor (AID 485366). In outline: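 Luminescence from a tTA-responsive luciferase, induced when recombinant beta-arrestin is recruited to recombinant beta2-AR, served as the agonism signal. Cells were exposed to compound for 18 hr at 37 degrees C; titrations spanned up to 46 microM.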

RecQ-like DNA helicase BLM (Homo sapiens), sequence (P54132 whole entry, looked up): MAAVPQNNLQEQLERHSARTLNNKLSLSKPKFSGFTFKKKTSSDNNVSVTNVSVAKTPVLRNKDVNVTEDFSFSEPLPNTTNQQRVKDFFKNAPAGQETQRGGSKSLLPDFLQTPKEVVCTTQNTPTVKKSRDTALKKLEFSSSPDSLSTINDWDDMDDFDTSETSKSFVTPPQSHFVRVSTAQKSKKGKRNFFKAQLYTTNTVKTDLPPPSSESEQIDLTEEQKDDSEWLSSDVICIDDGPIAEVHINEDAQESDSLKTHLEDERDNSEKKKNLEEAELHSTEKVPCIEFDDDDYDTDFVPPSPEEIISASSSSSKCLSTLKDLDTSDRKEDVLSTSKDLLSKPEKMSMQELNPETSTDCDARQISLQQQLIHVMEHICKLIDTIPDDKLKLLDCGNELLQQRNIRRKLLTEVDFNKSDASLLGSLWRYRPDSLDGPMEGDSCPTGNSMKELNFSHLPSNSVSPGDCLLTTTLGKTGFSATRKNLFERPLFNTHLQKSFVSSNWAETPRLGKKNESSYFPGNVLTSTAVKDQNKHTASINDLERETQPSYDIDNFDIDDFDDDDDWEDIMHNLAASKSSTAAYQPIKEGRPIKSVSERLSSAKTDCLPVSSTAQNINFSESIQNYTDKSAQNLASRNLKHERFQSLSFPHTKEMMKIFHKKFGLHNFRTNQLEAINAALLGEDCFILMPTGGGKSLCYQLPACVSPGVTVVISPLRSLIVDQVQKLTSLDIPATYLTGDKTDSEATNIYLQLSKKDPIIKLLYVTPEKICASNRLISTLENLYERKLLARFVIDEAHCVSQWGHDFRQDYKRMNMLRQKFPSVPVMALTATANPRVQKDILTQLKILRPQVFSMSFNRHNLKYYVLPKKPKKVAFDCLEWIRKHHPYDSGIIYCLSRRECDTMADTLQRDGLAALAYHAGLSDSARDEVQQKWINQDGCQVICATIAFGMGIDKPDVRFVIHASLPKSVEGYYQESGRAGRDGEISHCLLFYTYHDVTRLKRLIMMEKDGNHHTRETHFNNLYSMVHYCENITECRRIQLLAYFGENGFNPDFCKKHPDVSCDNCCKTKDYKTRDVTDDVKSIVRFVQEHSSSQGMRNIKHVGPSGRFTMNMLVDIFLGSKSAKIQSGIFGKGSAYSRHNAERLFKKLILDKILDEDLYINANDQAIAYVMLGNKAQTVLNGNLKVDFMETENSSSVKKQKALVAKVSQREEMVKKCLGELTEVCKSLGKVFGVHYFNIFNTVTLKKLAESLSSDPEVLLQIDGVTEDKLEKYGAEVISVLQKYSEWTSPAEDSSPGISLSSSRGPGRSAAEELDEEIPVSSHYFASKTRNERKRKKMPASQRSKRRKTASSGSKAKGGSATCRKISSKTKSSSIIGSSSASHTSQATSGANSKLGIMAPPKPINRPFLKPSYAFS
ATP-dependent 6-phosphofructokinase (Trypanosoma brucei brucei), sequence (O15648 whole entry, looked up): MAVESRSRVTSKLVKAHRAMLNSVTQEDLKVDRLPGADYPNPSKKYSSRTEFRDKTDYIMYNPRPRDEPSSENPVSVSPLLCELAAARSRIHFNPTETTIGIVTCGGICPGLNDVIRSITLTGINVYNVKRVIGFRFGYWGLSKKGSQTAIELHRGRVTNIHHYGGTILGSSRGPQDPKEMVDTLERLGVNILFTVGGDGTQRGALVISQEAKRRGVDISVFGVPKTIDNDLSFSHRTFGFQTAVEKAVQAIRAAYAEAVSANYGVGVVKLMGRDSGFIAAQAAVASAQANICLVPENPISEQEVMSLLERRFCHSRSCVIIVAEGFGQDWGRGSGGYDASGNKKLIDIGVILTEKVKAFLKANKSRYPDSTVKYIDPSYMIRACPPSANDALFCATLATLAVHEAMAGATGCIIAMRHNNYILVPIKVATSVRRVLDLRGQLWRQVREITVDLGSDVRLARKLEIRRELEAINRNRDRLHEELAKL
Tumor susceptibility gene 101 protein (Homo sapiens), sequence (Q99816 whole entry, looked up, the tested form may be a part): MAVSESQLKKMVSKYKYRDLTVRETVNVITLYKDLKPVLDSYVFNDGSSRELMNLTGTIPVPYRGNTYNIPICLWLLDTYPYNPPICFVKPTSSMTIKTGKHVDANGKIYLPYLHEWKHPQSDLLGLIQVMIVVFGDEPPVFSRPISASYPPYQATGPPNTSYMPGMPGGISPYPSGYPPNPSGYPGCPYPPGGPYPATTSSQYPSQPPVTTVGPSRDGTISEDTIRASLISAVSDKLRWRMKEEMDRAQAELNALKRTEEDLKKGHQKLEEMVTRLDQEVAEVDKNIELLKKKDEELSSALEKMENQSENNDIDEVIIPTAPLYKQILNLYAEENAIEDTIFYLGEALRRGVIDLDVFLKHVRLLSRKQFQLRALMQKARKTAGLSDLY
Beta-2 adrenergic receptor (Homo sapiens), sequence (P07550 whole entry, looked up): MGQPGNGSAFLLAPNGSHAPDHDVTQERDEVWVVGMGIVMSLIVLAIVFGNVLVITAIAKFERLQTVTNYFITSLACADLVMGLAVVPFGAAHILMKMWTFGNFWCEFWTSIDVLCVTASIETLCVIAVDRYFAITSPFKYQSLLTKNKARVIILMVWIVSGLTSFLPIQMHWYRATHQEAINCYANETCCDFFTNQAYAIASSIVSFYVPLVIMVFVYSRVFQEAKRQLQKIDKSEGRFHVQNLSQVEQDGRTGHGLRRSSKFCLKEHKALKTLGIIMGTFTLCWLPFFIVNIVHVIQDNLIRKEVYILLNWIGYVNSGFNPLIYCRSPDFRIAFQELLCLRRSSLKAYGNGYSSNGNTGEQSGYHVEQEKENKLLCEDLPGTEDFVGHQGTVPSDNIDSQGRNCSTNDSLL
ATP-dependent DNA helicase Q1 (Homo sapiens), sequence (P46063 whole entry, looked up): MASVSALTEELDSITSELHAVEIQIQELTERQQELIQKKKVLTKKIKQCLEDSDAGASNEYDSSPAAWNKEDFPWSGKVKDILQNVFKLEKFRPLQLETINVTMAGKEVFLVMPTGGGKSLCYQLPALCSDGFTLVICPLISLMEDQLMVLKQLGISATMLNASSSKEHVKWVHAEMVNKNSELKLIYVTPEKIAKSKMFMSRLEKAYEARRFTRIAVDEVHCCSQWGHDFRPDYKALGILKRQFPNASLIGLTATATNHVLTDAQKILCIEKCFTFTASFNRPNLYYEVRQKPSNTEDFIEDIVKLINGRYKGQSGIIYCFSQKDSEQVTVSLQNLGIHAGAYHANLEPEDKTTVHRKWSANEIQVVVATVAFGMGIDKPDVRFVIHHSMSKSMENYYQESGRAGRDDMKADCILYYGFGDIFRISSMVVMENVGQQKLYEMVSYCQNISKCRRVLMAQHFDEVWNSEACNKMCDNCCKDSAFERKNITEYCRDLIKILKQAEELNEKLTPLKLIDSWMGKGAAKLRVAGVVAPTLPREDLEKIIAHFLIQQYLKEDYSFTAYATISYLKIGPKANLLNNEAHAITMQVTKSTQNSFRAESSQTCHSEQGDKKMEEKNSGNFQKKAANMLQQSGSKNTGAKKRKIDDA
DNA polymerase III PolC-type (Bacillus subtilis (strain 168)), sequence (P13267 whole entry, looked up): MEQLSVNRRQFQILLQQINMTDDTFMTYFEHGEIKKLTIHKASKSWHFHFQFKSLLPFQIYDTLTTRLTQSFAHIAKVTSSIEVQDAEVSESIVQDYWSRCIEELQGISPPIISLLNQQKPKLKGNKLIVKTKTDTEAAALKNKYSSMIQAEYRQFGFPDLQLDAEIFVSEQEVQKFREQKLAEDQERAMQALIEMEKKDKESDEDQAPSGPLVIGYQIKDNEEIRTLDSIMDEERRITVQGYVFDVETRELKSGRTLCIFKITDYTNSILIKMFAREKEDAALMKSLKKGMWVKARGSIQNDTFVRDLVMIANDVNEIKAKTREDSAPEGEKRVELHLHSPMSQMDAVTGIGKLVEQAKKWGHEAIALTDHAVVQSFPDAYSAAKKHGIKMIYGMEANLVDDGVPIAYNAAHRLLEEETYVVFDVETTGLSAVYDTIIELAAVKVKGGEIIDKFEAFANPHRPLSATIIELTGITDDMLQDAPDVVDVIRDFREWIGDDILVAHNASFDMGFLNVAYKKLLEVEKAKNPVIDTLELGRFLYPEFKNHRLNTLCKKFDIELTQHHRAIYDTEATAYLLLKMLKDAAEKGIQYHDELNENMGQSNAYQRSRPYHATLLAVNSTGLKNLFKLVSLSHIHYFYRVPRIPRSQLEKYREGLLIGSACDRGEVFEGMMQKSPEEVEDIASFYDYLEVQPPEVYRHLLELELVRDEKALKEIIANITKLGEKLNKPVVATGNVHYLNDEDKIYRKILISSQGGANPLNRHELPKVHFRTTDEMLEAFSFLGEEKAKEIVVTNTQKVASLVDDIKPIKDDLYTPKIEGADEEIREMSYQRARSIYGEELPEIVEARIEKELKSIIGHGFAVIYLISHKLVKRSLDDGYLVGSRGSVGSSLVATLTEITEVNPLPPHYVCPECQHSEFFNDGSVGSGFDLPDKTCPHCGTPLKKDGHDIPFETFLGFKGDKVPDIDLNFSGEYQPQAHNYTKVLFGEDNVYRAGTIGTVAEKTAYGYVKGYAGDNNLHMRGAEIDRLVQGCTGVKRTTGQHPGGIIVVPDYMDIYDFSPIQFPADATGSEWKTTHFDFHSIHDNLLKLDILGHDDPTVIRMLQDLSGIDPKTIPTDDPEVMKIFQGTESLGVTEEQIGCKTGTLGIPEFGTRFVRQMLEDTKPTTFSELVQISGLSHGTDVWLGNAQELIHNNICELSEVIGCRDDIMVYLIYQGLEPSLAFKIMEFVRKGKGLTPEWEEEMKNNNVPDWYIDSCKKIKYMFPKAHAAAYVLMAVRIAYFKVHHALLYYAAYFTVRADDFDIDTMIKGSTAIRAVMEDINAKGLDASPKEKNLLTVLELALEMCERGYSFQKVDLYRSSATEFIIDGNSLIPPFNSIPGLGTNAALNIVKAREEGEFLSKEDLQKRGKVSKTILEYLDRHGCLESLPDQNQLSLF
Ferritin light chain (Equus caballus), sequence (P02791 2-175 limits assumed): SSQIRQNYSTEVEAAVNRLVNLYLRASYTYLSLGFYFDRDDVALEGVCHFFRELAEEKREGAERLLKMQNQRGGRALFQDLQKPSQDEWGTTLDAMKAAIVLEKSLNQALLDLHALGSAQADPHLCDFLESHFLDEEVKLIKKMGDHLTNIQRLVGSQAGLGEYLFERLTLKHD

With `O=S1(=O)N(CCN2CC=C(c3c[nH]c4cc(F)ccc34)CC2)c2cccc3c2N1CCC3`, the Potency is 1.26 µM (active) in experiment [1] and 14.1 µM (active) in experiment [10]. For the same molecule, the molecule was called inactive in experiment [2]. Further, the Potency entry in experiment [3], in experiment [4], in experiment [5], in experiment [6], in experiment [7] and in experiment [8] was “inactive” each time. For the same molecule, the Potency result in [9], in [11], in experiment [12] and in [13] was “inactive” throughout.

For `CCCN1CC[C@@H]2c3cc(O)ccc3CC[C@@H]21`, the Potency entry in experiment [1], in experiment [3], in [4], in [5], in [6] and in experiment [7] was “inactive” each time. Also, the Potency entry in [9], in experiment [10], in experiment [11], in experiment [12], in [13] and in experiment [16] was “inactive” each time. Further, the outcome in experiment [14], in experiment [2] and in [15] was inactive.

Consider `OC1CCCCC1N1CCC(c2ccccc2)CC1` (stereo not given), for which the Potency entry in [1], in experiment [3], in [5], in [6], in [7] and in [10] was “inactive” each time. The Potency entry in [11], in [12], in experiment [13] and in [16] was “inactive” each time. Also, the result in experiment [14], in experiment [2] and in experiment [15] was inactive.

For `CN1C2CCC1CC(OC(c1ccccc1)c1ccccc1N)C2` (stereo not given), the Potency in [1] is 10 µM (active). Besides, the molecule was called inactive in experiment [2], in experiment [15] and in experiment [17]. The Potency entry in experiment [3], in experiment [4], in experiment [6], in experiment [7], in experiment [9] and in [10] was “inactive” throughout. Besides, the Potency entry in experiment [11], in [12], in experiment [13] and in [16] was “inactive” throughout.

With `CN1C2CCC1CC(OC(c1ccccc1)c1ccc(Cl)cc1)C2` (stereo not given), the Potency in experiment [1] was 2.24 µM (active); in [9], 8.91 µM (active). The molecule was called inactive in [2]. Moreover, the Potency entry in experiment [3] and in [4] was “inactive” in each case.

As for `CN1CC[C@@]2(C)c3cc(O)ccc3N(C)C12` (stereo not given in full), the Potency in experiment [1] is 8.91 µM (active). Moreover, the call in experiment [2], in experiment [15] and in experiment [17] was inactive. Also, the Potency entry in experiment [3], in [6], in experiment [7], in [11], in [12] and in [13] was “inactive” in each case.

Take `C[N+]1(C)CCN(c2ccccc2)CC1`: the Potency result in experiment [1], in experiment [3], in [5], in experiment [6], in experiment [7] and in experiment [9] was “inactive” each time. The Potency entry in experiment [10], in experiment [11] and in experiment [12] was “inactive” throughout. Further, the outcome in experiment [2] and in [17] was inactive.

As for `CNc1ccc2oc(C[C@H]3O[C@@]4(CC[C@H]3C)O[C@H]([C@H](C)C(=O)c3ccc[nH]3)[C@H](C)C[C@H]4C)nc2c1C(=O)O`, the Potency in experiment [1] was 1.26 µM (active); in experiment [5], 14.7 µM (active); in [6] it was 2.61 µM (active); in experiment [9], 7.08 µM (active); in [10] it was 1.58 µM (active). The molecule was classed as inactive in experiment [2] and in [17]. The Potency result in experiment [3], in experiment [11] and in experiment [12] was “inactive” in each case.

As for `COc1ccc2c(c1)[C@@]13CCCC[C@H]1[C@@H](C2)NCC3`, in [1], the Potency is 11.2 µM (active). The result in [2] and in experiment [15] was inactive. In addition, the Potency result in experiment [3], in experiment [4], in [7], in [10], in experiment [11] and in [12] was “inactive” in each case. The Potency result in experiment [16] was “inactive”.

Take `CNC(=O)OCC[N+](C)(C)C`: the Potency entry in [1], in experiment [3], in [4], in experiment [9] and in experiment [10] was “inactive” in each case. In experiment [2], the call was inactive.

As for `O=C(O)c1cc[c]([Hg][Cl])cc1`, the figures for the Potency in [1], in experiment [12] and in experiment [16] were 5.01 µM (active), 4.74 µM (active) and 0.269 µM (active), respectively. In addition, in [2], the molecule was called inactive. Further, the Potency entry in experiment [3], in experiment [5], in experiment [6], in [7], in [8] and in [9] was “inactive” each time. For the same molecule, the Potency entry in [10] and in [11] was “inactive” each time.

For the molecule `O=[N+]([O-])c1ccc2nc(N3CCNCC3)ccc2c1`, the Potency in [1] is 12.6 µM (active). Further, the outcome in experiment [2] and in experiment [17] was inactive. Further, the Potency entry in experiment [3], in experiment [4], in [5], in experiment [6], in experiment [7] and in [10] was “inactive” each time. Besides, the Potency entry in experiment [11] and in experiment [12] was “inactive” each time.
